Laboratory results reported in ChEMBL document CHEMBL3988442, “University of Dundee, Small-Polar-MMV Screening Library” (2021).
The campaign covered roughly 48,000 compounds. About 13,000 (27%) showed an effect of 50% or more. The list shows a part of the results.

test system: Wolbachia pipientis; assay: Anti-Wolbachia Cell-Based Screen; format: functional; set-up: scale not given: in the data most compounds retested in dose-response had high values; conditions: 5 µM

| Compound | Percent Effect |
| --- | --- |
| CCCC1CN(CC(C)C)C(=O)c2cccnc2O1 (centres undefined) | 72.42% |
| CCNc1ncc(C(=O)N(C)CCc2nc3cc(Cl)ccc3[nH]2)cn1 | -2.741% |
| c1cc(CCNc2ncnc3c2CCN(Cc2ccoc2)CC3)ccn1 | -12.64% |
| Cn1cc(C[C@H]2[C@@H](O)CCN2C(=O)C2CCC2)cn1 | -13.15% |
| CCc1noc(C)c1C(=O)Nc1cnn(CC(=O)NC2CCCC2)c1 | 1.161% |
| CN(C)c1cccc(C(=O)Nc2cnn(Cc3ccncc3)c2)c1 | 11.2% |
| c1cnc(-c2nc(CN3CCn4c(nnc4C4CC4)C3)cs2)nc1 | 13.95% |
| Cn1ccc(NC(=O)Cc2cccc(F)c2)n1 | -26.85% |
| CN(Cc1cncnc1)[C@H]1CN(C(=O)c2ccco2)[C@@H]2CCCO[C@@H]21 | 83.44% |
| CC(C)Nc1cc(-c2c[nH]nc2C2CCN(C(=O)C3CC3)C2)ccn1 (centres undefined) | 259.2% |
| CCC(Nc1nc(C2CCCC2)nc2c1cnn2C)c1ccncc1 (centres undefined) | 11.81% |
| Cc1cc(C2CCCN2C(=O)COc2ccc(CC#N)cc2)no1 (centres undefined) | -10.78% |
| O=C(c1ccc2c(c1)CCCC2)N1CCn2ncnc2C1 | 90.14% |
| O=C(c1n[nH]c2ccccc12)N1CCCC1c1noc(C2CC2)n1 (centres undefined) | -5.823% |
| CC(C)Nc1nc2c(cc1C(=O)NCC1CC1)CCN(CC1CC1)CC2.O=C(O)C(F)(F)F.O=C(O)C(F)(F)F | -7.491% |
| CCCNC(=O)C[S+]([O-])Cc1csc(C2CCCCC2)n1 (centres undefined) | 9.015% |
| COCCOc1ncccc1CNC(=O)N1CCCCCC1 | 13.83% |
| Cc1oc(C)c(C(=O)Nc2ccccn2)c1C | 13.13% |
| Cc1ccc2c(c1)CN(C(=O)c1cccs1)C(CN(C)C)CO2 (centres undefined) | 64.15% |
| COc1ccc(NC(=O)c2cccc(OC)c2OC)cc1 | -22.1% |
| CC(C)c1ncc(CN2CCC(c3n[nH]cc3C(=O)N(C)C)C2)cn1 (centres undefined) | 128.3% |
| CCOC(=O)NC1CCCN(c2cncc(Br)c2)C1 (centres undefined) | -1.321% |
| COc1cccc(C(=O)N2CCN(C(=O)CCn3ccnc3)CC2)c1 | -2.961% |
| O=C1CCc2ccccc2N1CCCn1cnnn1 | -8.538% |
| COc1ccc(-c2n[nH]cc2CN(C)Cc2nnc(C)o2)c(F)c1 | 5.542% |
| COc1ccccc1NC(=O)NCCCC(=O)Nc1cn[nH]c1 | 3.089% |

| Compound | Percent Effect |
| --- | --- |
| CCS(=O)(=O)NCCN1CCc2ccc(F)cc2C1C (centres undefined) | -17.56% |
| CN(Cc1ccc(Br)s1)Cn1nc(-c2ccccc2)oc1=O | 38.33% |
| COc1coc(CN2CCCC(CCc3ccc(F)cc3)C2)cc1=O (centres undefined) | 20.93% |
| NC(=O)C1CCN(CCCNC(=O)Nc2nccs2)CC1 | 104.9% |
| COc1cccc2c1OCCCN(c1nc3c(c(=O)[nH]1)CCNCC3)C2 | -4.298% |
| CNC(=O)CS(=O)(=O)C1CCN(S(=O)(=O)C2CC2)CC1 | -8.784% |
| O=c1[nH]cc(N2CCCCC2)c(=O)[nH]1 | 67.95% |
| O=C(Cc1ccccc1)N1CCC(c2nnc(-c3ccccn3)o2)CC1 | 100.4% |
| CCOc1cc2c(cc1CN1CCC3(CC1)CNC(=O)C3)CCC2 | 89% |
| Cc1ccc(C(=O)N2CC(c3cccnc3)C2)cc1N1CCNC1=O | -5.741% |
| CC(NC(=O)Nc1nccs1)c1ccncc1 (centres undefined) | -0.7222% |
| CCC(Nc1ccc(CCN2CCOCC2)cc1)C(N)=O (centres undefined) | 92.12% |
| CCn1ccnc1CN1CCN(c2ccc3nnc(C)n3n2)CC1 | -14.29% |
| CC(C)C(C(=O)N1CCC2(CC1)CN(C)C(=O)O2)c1ccccc1 (centres undefined) | -0.7993% |
| C1CC(NCc2nc(C3CC3)no2)CN(Cc2noc(C3CC3)n2)C1 (centres undefined) | 4.824% |
| Cc1cccnc1CNC[C@H]1Cn2cc(-c3ccccc3)nc2CO1 | 6.747% |
| Cc1ccc2c(c1)nc1n2[C@@H](CNC(=O)c2cccnc2)COC1 | -3.716% |
| CC(C)(N)C(=O)N1CCC(c2nccnc2Oc2ccccc2F)CC1 | 77.45% |
| COc1ccc(OCc2nc(C(=O)N3CCCNC(=O)C3)co2)cc1 | -7.469% |
| CCN1CC2(CNCCN(C(=O)Nc3ccccc3)C2)CC1=O.O=C(O)C(F)(F)F (centres undefined) | -17.66% |
| CC1CCCN(Cc2ccc(OCc3nccn3C)cc2)C1 (centres undefined) | 64.75% |
| N#Cc1ccc(OC2CCN(CC(=O)NCC(F)(F)F)CC2)cc1 | 6.533% |
| Cn1cc(CC2CCN(C(=O)NCc3csc(C4CC4)n3)C2)cn1 (centres undefined) | 102.9% |
| Cc1ccnn1CCC(=O)N1C[C@H]2CC[C@@H]1CN(CC(=O)N(C)C)C2 | -3.709% |
| Cc1noc([C@H]2C[C@@H]3CCN(c4nnc(C)s4)C[C@H]3O2)n1.O=C(O)C(F)(F)F | 107.3% |
| Cc1noc(C(C)N2CCN(Cc3cccc(C#N)c3)CC2)n1 (centres undefined) | 7.153% |

| Compound | Percent Effect |
| --- | --- |
| Cc1nnc2sc(-c3cc(C(C)C)n[nH]3)nn12 | -19.82% |
| Cc1ccc(OCC(=O)N(C)Cc2ccc(F)cc2)cn1 | -1.613% |
| CCCS(=O)(=O)N1Cc2nccn2CC(CN2CCCC2)C1.O=C(O)C(F)(F)F (centres undefined) | -1.434% |
| COc1cc(OC)cc(N2CCC(NCc3cccs3)C2=O)c1 (centres undefined) | -13.31% |
| O=S1(=O)COCCN1CCOc1ccc(F)cc1 | -2.392% |
| CC(C)NC(=O)NCc1ccc(C(=O)NC(C)Cn2cccn2)cc1 (centres undefined) | 146.4% |
| CCn1c(CN2CCOC(Cn3cncn3)C2)nc2cc(F)ccc21 (centres undefined) | 8.019% |
| Cc1nnsc1C(=O)NCc1cccnc1N(C)C | -2.409% |
| N#Cc1ccc(N2CCN(c3nccs3)CC2)nc1 | -4.592% |
| CN1CCCC[C@@H]2[C@H]1[C@@H](c1ccccc1)CCN2C(=O)c1cnccn1 | 3.186% |
| COc1ccc(Oc2ccc(CNC(=O)C(C)n3cncn3)cn2)cc1 (centres undefined) | -12.03% |
| COc1c(C)cnc(CNC(=O)c2cnc3onc(C)c3c2)c1C | 104.5% |
| CCc1cnc(N)nc1NCc1ccc(OC)cc1OC | -6.529% |
| CCn1nnnc1-c1cccc(NC(=O)CCc2cnn(C)c2)c1 | -3.137% |
| Cc1cccc2sc(NC(=O)CN3CCCC(O)(CO)C3)nc12 (centres undefined) | -1.543% |
| COc1cccc(CC(=O)N2CCc3nc(C(N)=O)sc3CC2)c1 | -1.696% |
| COc1cc(C(=O)NCc2ccc3c(c2)CCCN3C)cc(OC)c1Br | 103.6% |
| CNC(=O)[C@@]12CCO[C@@H]1CCN(S(=O)(=O)c1ccccc1F)C2 | -14.92% |
| CCc1nc(CN2CCCC(NCc3ncc(C(C)(C)C)o3)C2)no1 (centres undefined) | 9.361% |
| Cc1nc2c(c(N(C)CC3Cc4ccccc4CN3C)n1)CCNCC2 (centres undefined) | -8.073% |
| C[S+]([O-])CCNC(=O)Nc1cc(F)ccc1-n1cccn1 (centres undefined) | -7.044% |
| CC(c1nc(C2CC2)no1)N1CCN(Cc2ccc(C#N)cc2)CC1 (centres undefined) | 26.07% |
| c1cnc(N2CC3(CCN(C4CCOC4)CC3)c3ccccc32)nc1 (centres undefined) | 13% |
| CC(OCCCNC(=O)c1cccnc1O)c1ccccc1 (centres undefined) | 95.41% |
| Cc1cc(-c2ccc(=O)n(C3CCN(C(=O)C4CC4)CC3)n2)c(C)o1 | 96.13% |
| CCn1cc(NC(=O)NCCN2CCc3ccccc3C2)cn1 | 123.6% |

| Compound | Percent Effect |
| --- | --- |
| COC(=O)c1cccc(C(=O)N2CCCCC2CCn2ccnc2C)c1 (centres undefined) | -0.7359% |
| Fc1cccc(CN2CCO[C@H]3[C@@H](OCc4ccccn4)CC[C@@H]32)c1 | 10.15% |
| CCOCCCC(=O)NC1CCN(C(C)c2ccccc2)CC1 (centres undefined) | -0.8786% |
| CCC(Nc1ccc(Oc2cccc(C#N)c2)cc1)C(N)=O (centres undefined) | 18.43% |
| Cc1ccc(C(=O)N2CC3(CCNCC3)c3cc(Cl)ccc32)cn1.O=C(O)C(F)(F)F.O=C(O)C(F)(F)F | 107.7% |
| O=C(NCc1ccccn1)NCC(O)c1ccccc1C(F)(F)F (centres undefined) | -3.765% |
| Cc1cc(N2CCC(N3CCOCC3)C2)n2nc(C)c(C)c2n1 (centres undefined) | -1.501% |
| COc1ccc(C(=O)Nc2cc(CC(C)C)nn2C)cc1 | 109.3% |
| CCOCC1c2c(cnn2CC2CC2)CCN1Cc1nccs1.O=C(O)C(F)(F)F.O=C(O)C(F)(F)F (centres undefined) | 115.2% |
| Cc1cn(Cc2ccc(F)cc2)nc1N | 105.5% |
| Cc1ccc(CC(=O)N2CC[C@@H]3NC(=O)CC[C@@H]32)cc1 | -5.727% |
| Cn1cc(CN2Cc3cn(C)nc3C(COCC3CC3)C2)cn1 (centres undefined) | -9.412% |
| CCNC(=O)CCC(=O)Nc1ccc2nn(C(C)C)cc2c1 | 9.58% |
| CC(=O)N1CCC(c2[nH]ncc2S(C)(=O)=O)CC1 | 87.45% |
| CCN(C)Cc1nc(-c2ccccc2NS(C)(=O)=O)oc1C | 17.24% |
| CNC(=O)N(Cc1c(F)cccc1F)C1CCCC1 | -10.49% |
| Cc1nncn1CCNC(=O)C(C)(C)c1cccc(F)c1 | -15.91% |
| COc1ccccc1-c1ccc(C2CCCN(C(C)=O)C2)nc1 (centres undefined) | 120.7% |
| COC(=O)CCCNC(=O)COc1ccccc1C(F)(F)F | -5.238% |
| COCC(=O)NCCc1nc(N(C)C)ncc1-c1ccncc1 | 144% |
| O=C1C(N2CCOCC2)CCCN1Cc1cccc(C(F)(F)F)c1 (centres undefined) | 85.07% |
| Cc1cnc(C)c(-c2cc(O)c3c(c2)CN(Cc2nccs2)CCO3)n1 | 17.73% |
| Cc1nc[nH]c1CN1CCC(CNC(=O)c2cccc3cnccc23)C1 (centres undefined) | -8.641% |
| CCN(CC)CCCNc1nccc(-c2cn(C)nc2C)n1 | -2.773% |
| COc1ccc2[nH]c(C[C@@H]3C[C@@H](C(C)C)[C@H](CN(C)C)C=C3C)nc2c1 | -3.029% |
| NC(=O)c1ccc(=O)n(Cc2cc(Br)ccc2Cl)n1 | 5.907% |
